Sensor-assay potency score (higher = more potent) data for 16 sequences are collected here from the OligoGym collection.
Note: reference of the scale not given here.

One assay deals with FAM73A. Description: pooled miR-30 sensor sort-seq; sequence = guide strand. To be noted: shRNA.
The sequence TAATATCATCTTCATCTGCTTT came in with a sensor-assay potency score (higher = more potent) of -0.807.
TTCTGTTTCAGCACCGACCAAC had a sensor-assay potency score (higher = more potent) of -0.471.
For the sequence TTGAATAGCGCACCTTCTCAAA, the sensor-assay potency score (higher = more potent) was -1.12.
Regarding AACAACTTGAACCTTTGTCTGA, the sensor-assay potency score (higher = more potent) was -0.33.
TAGCATAGTTACAAACTTGAGA registered a sensor-assay potency score (higher = more potent) of -0.258.
Turning to TACTGGAACAACTTGAACCTTT, the sensor-assay potency score (higher = more potent) came out at 0.0533.
The sequence TGTACTTGAATAGCGCACCTTC yielded a sensor-assay potency score (higher = more potent) of 0.381.
Take TTAAGTATAAGTTCTCTGGAGT: the sensor-assay potency score (higher = more potent) is -0.00837.
As for TTGAACCTTTGTCTGATGCTGC, the sensor-assay potency score (higher = more potent) is 0.182.
On the same count and under the same terms, next, TATCTTTATCAATATCATCAGC: -1.22.

For a further assay, the target named is FAM75A3. The description is as above. To be noted: shRNA.
Regarding TAAACTTCTCACTCTTGTGAAT, the sensor-assay potency score (higher = more potent) was -1.14.
Same read-out and setting: next, TGATTCGTCCTGAAGCTGCATC: -0.869; AAATTCACTAACAACCTCCTCC: 0.396.
Take TGGTGATTCGTCCTGAAGCTGC: the sensor-assay potency score (higher = more potent) was -1.37.
Turning to TTCACTAACAACCTCCTCCATA, the sensor-assay potency score (higher = more potent) is -0.534.
Sequence TTCGTCCTGAAGCTGCATCAGA came in with a sensor-assay potency score (higher = more potent) of -0.939.
